The values below come from the supplement of paper PMC7156485.

Details in all cases: concentration: 10 µM; 24 h
The subject of experiment [1] is HCC1569. As to the kind of experiment: cell number relative to DMSO (% of DMSO); higher = more cells (less growth inhibition / toxicity). The essentials:
(§1)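 Using 384-well plates with 800 cells per well in RPMI plus 10% FBS, HCC1569 and TDF cells were exposed to compounds at 10 µM, in triplicate, for 24 h at 37 °C. Imaging of six fields per well at ×10 followed H1.0 and DAPI staining. The reported quantity, H1.0 nuclear intensity or cell number, is a median of replicates given as percent of the plate control, and HCC1569 values were smoothed for positional effects.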

Experiment [2] deals with TDF. The description is as above. The essentials:
as §1

Experiment [3] deals with TDF. Put plainly: H1.0 immunofluorescence intensity relative to DMSO (% of DMSO); higher = stronger H1.0 induction, active = 120 or more. The essentials:
as §1

The subject of experiment [4] is HCC1569. Put plainly: H1.0 immunofluorescence intensity relative to DMSO (% of DMSO); higher = stronger H1.0 induction, active = 140 or more. The essentials:
as §1

± gives the standard deviation of the averaged measurements.
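Throughout, for H1.0 immunofluorescence intensity relative to DMSO: TDF is a line of transformed human dermal fibroblasts of mesenchymal origin.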
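Throughout, for cell number relative to DMSO: TDF denotes transformed human dermal fibroblasts of mesenchymal origin.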

In the case of `CNc1ncnc2c1ncn2C1CC(OP(=O)([O-])O)C(COP(=O)([O-])O)O1.[NH4+].[NH4+]` (stereo unspecified), the cell number was 104 in the experiment with HCC1569 [1] and 100 in the experiment on TDF [2]. The H1.0 immunofluorescence intensity in the experiment with TDF [3] was 95 (inactive); with HCC1569 [4], 92.4 (inactive).

`c1ccc(-c2ccc(C(c3ccccc3)n3ccnc3)cc2)cc1` (stereo unspecified) [Bifonazole]: the cell number with HCC1569 [1] is 101; in the experiment on TDF [2] it was 98.2. Besides, the H1.0 immunofluorescence intensity in the experiment on TDF [3] is 86.2 (inactive); with HCC1569 [4], 122 (inactive).

Turning to `Cc1cc(C(=O)Nc2cccc(C(=O)Nc3cccc(C(F)(F)F)c3)c2)on1`, the cell number in the experiment on HCC1569 [1] turned out to be 100; in the experiment on TDF [2], 104. In addition, the values for the H1.0 immunofluorescence intensity in the experiment with TDF [3] and with HCC1569 [4] were 99.6 (inactive) and 113 (inactive), respectively.

On to `O=c1[nH]c(=O)n(C2CCCO2)cc1F` (stereo unspecified) [Ftorafur], for which the cell number in the experiment with HCC1569 [1] came out at 104; in the experiment on TDF [2], 102. In addition, the H1.0 immunofluorescence intensity with TDF [3] was 99.6 (inactive); in the experiment with HCC1569 [4] it was 103 (inactive).

As for `CCOC(=O)c1c(C)[nH]c(C=C2C(=O)Nc3ccccc32)c1C` [VEGF Receptor 2 Kinase Inhibitor I], the values for the cell number in the experiment on HCC1569 [1] and in the experiment with TDF [2] were 100 and 97.1, respectively. The results for the H1.0 immunofluorescence intensity with TDF [3] and in the experiment on HCC1569 [4] were 94.2 (inactive) and 103 (inactive), respectively.

On to `CCCCCC=CC=CC(O)CCCCCCCC(=O)O` (stereo unspecified), for which the cell number was 104 in the experiment with HCC1569 [1] and 100 with TDF [2]. Besides, the H1.0 immunofluorescence intensity in the experiment with TDF [3] and in the experiment with HCC1569 [4] was 100 (inactive) throughout.

Consider `CCCCCC=CCC=CCC(O)C=CC=CCCCC(=O)O` (stereo unspecified), for which the cell number stood at 102 with HCC1569 [1] and 90.4 in the experiment with TDF [2]. The H1.0 immunofluorescence intensity is 96.8 (inactive) in the experiment on TDF [3] and 101 (inactive) in the experiment on HCC1569 [4].

As for `COc1cc(Oc2ccnc3cc(OC)c(OC)cc23)ccc1NC(=O)NC(C)c1nccs1` (stereo unspecified), the cell number is 68.5 in the experiment on HCC1569 [1] and 47 with TDF [2]. In addition, the H1.0 immunofluorescence intensity with TDF [3] was 99.9 (inactive); in the experiment on HCC1569 [4], 124 (inactive).

As for `CCCCCCCCCCCCCC=CC(O)C(CO)NC(=O)CCCCCCC` (stereo unspecified) [C8 Ceramide], the cell number was 102 with HCC1569 [1] and 99.5 in the experiment on TDF [2]. The H1.0 immunofluorescence intensity is 101 (inactive) in the experiment on TDF [3] and 99.8 (inactive) in the experiment on HCC1569 [4].

`COC1C(N(C)C(=O)c2ccccc2)CC2OC1(C)n1c3ccccc3c3c4c(c5c6ccccc6n2c5c31)C(=O)NC4` (stereo unspecified) [Staurosporine, N-benzoyl-]: the figures for the cell number with HCC1569 [1] and in the experiment on TDF [2] were 66 and 53.5, respectively. The H1.0 immunofluorescence intensity in the experiment on TDF [3] is 82.4 (inactive); in the experiment on HCC1569 [4] it was 108 (inactive).

As to `Cc1[nH]c(=O)c(C#N)cc1-c1ccncc1` [Milrinone], the cell number with HCC1569 [1] is 103 ± 3.6; in the experiment on TDF [2], 108 ± 13. Further, the H1.0 immunofluorescence intensity with TDF [3] is 92.3 (inactive); with HCC1569 [4], 103 (inactive).

As for `CCN1CCCC1CNC(=O)c1c(O)c(Cl)cc(Cl)c1OC.O=C(O)C(O)C(O)C(=O)O` [S(+)-Raclopride L-tartrate], the cell number with HCC1569 [1] was found to be 101; with TDF [2] it was 105. Also, the H1.0 immunofluorescence intensity with TDF [3] is 90.3 (inactive); in the experiment on HCC1569 [4], 99.9 (inactive).

As to `CCCCCCC=CCCCCCCCCC(=O)O` [10(E)-Heptadecenoic acid], the values for the cell number in the experiment on HCC1569 [1] and in the experiment with TDF [2] were 97.6 and 95.4, respectively. The H1.0 immunofluorescence intensity with TDF [3] was 98.4 (inactive); in the experiment with HCC1569 [4], 98.8 (inactive).

For `CCNC1CC(C)S(=O)(=O)c2sc(S(N)(=O)=O)cc21.Cl` (stereo unspecified) [Dorzolamide.HCl], the cell number came to 97 in the experiment on HCC1569 [1] and 87.9 in the experiment on TDF [2]. In addition, the H1.0 immunofluorescence intensity in the experiment with TDF [3] was 100 (inactive); in the experiment on HCC1569 [4], 95.5 (inactive).

In the case of `NC(N)=Nc1nc(CSCCC(N)=NS(N)(=O)=O)cs1` [Famotidine], the cell number with HCC1569 [1] and in the experiment with TDF [2] was 102 in each case. In addition, the H1.0 immunofluorescence intensity in the experiment on TDF [3] is 94.4 (inactive); in the experiment on HCC1569 [4], 89.7 (inactive).

`CCN(CC)CCCCN1c2ccccc2Oc2ccc(Cl)cc21.Cl` [Akt Inhibitor X]: the cell number in the experiment with HCC1569 [1] came out at 83; with TDF [2], 87.1. The figures for the H1.0 immunofluorescence intensity with TDF [3] and in the experiment on HCC1569 [4] were 108 (inactive) and 150 (active), respectively.

For the compound `COc1ccc2nc(S(=O)Cc3ncc(C)c(OC)c3C)[nH]c2c1` (stereo unspecified) [Omeprazole], the cell number with HCC1569 [1] turned out to be 100; in the experiment on TDF [2], 102. Further, the H1.0 immunofluorescence intensity in the experiment on TDF [3] was 95.5 (inactive); in the experiment on HCC1569 [4] it was 111 (inactive).

Regarding `N[C@@H](Cc1cc(I)c(Oc2cc(I)c(O)c(I)c2)c(I)c1)C(=O)O` [L-thyroxine], the values for the cell number in the experiment on HCC1569 [1] and with TDF [2] were 103 and 89.5, respectively. The H1.0 immunofluorescence intensity in the experiment with TDF [3] is 97.6 (inactive); in the experiment with HCC1569 [4], 96.6 (inactive).

`CCOc1nc(NC(=O)Cc2cc(OC)ccc2OC)cc(N)c1C#N` [JNK Inhibitor VIII]: the figures for the cell number in the experiment on HCC1569 [1] and with TDF [2] were 97.9 and 104, respectively. In addition, the values for the H1.0 immunofluorescence intensity with TDF [3] and in the experiment with HCC1569 [4] were 92.7 (inactive) and 120 (inactive), respectively.

On to `COC(=O)/C=C/c1cccc(N(Cc2ccc(-c3ccc(N(C)C)cc3)cc2)C(=O)C2CCCCC2)c1`, for which the cell number in the experiment on HCC1569 [1] is 91.5; in the experiment on TDF [2] it was 95.9. The H1.0 immunofluorescence intensity in the experiment on TDF [3] is 90.7 (inactive); in the experiment with HCC1569 [4], 106 (inactive).

Take `C[C@H]1CN(C[C@H](Cc2ccccc2)C(=O)NCC(=O)O)CC[C@@]1(C)c1cccc(O)c1`: the cell number with HCC1569 [1] was found to be 94.4; in the experiment on TDF [2], 102. The values for the H1.0 immunofluorescence intensity in the experiment with TDF [3] and in the experiment with HCC1569 [4] were 88.5 (inactive) and 107 (inactive), respectively.

Regarding `CCCCCCCCCCCC=CC(C)(C)C=CCCCC(=O)O` [7,7-Dimethyl-(5Z,8Z)-eicosadienoic acid], the figures for the cell number in the experiment with HCC1569 [1] and with TDF [2] were 102 and 101, respectively. Further, the H1.0 immunofluorescence intensity in the experiment on TDF [3] is 91.9 (inactive); in the experiment with HCC1569 [4], 92.2 (inactive).

As for `O=C(O)C(O)C(O)C(=O)O.O=C(c1ccc(F)cc1)C1CCN(CCn2c(=O)[nH]c3ccccc3c2=O)CC1` [Ketanserin tartrate], the cell number in the experiment with HCC1569 [1] is 96.9; with TDF [2], 93.1. For the same compound, the values for the H1.0 immunofluorescence intensity with TDF [3] and with HCC1569 [4] were 106 (inactive) and 104 (inactive), respectively.

As for `COc1cc2ncnc(Nc3ccc(Cl)cc3F)c2cc1OC.Cl`, the results for the cell number in the experiment on HCC1569 [1] and in the experiment with TDF [2] were 83.3 and 102, respectively. Moreover, the H1.0 immunofluorescence intensity was 95.7 (inactive) with TDF [3] and 141 (active) in the experiment on HCC1569 [4].
